# Source: PubChem BioAssay
# Active and inactive are the calls of the source.
# How the values were obtained:
# [1] = small molecules captured by biotinylated probe aFSTL3 – biochemical, small-molecule microarray, fluorescence 635/667, stem cell growth factor project, primary screen (AID 1064); conditions: higher = more signal;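 further: measures binding of the biotinylated anti-FSTL3 antibody to printed compounds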
# [2] = binders from COS7 lysate, DM2A8 probe, primary screen, torsin A project, cell lysate, small-molecule microarray, fluorescence 635/667 (AID 1065); conditions: higher = more signal, COS7 lysate expressing mutant human TOR1A
# [3] = small molecules captured by biotinylated probe aFGF2 – biochemical, small-molecule microarray, fluorescence 635/667, stem cell growth factor project, primary screen (AID 1067); conditions: higher = more signal;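 further: measures binding of biotinylated aFGF2 protein to printed compounds on slides; z-score merges feature fluorescence and signal-to-noise across triplicate slides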
# [4] = small molecules captured by biotinylated probe aFGF10 – biochemical, small-molecule microarray, fluorescence 635/667, stem cell growth factor project, primary screen (AID 1071); conditions: higher = more signal;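 further: score merges 667 nm spot intensity and signal to noise from triplicate slides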
# [5] = molecular target: Neurogenic locus notch homolog protein 2 (Homo sapiens) (UniProt Q04721); assay: small molecules binding Notch2 protein – biochemical, small-molecule microarray, 635 nm fluorescence, stem cell growth factors, primary screen (AID 1073); conditions: higher = more signal
# Chain of Neurogenic locus notch homolog protein 2 (Homo sapiens) (Q04721 whole entry, looked up, canonical isoform): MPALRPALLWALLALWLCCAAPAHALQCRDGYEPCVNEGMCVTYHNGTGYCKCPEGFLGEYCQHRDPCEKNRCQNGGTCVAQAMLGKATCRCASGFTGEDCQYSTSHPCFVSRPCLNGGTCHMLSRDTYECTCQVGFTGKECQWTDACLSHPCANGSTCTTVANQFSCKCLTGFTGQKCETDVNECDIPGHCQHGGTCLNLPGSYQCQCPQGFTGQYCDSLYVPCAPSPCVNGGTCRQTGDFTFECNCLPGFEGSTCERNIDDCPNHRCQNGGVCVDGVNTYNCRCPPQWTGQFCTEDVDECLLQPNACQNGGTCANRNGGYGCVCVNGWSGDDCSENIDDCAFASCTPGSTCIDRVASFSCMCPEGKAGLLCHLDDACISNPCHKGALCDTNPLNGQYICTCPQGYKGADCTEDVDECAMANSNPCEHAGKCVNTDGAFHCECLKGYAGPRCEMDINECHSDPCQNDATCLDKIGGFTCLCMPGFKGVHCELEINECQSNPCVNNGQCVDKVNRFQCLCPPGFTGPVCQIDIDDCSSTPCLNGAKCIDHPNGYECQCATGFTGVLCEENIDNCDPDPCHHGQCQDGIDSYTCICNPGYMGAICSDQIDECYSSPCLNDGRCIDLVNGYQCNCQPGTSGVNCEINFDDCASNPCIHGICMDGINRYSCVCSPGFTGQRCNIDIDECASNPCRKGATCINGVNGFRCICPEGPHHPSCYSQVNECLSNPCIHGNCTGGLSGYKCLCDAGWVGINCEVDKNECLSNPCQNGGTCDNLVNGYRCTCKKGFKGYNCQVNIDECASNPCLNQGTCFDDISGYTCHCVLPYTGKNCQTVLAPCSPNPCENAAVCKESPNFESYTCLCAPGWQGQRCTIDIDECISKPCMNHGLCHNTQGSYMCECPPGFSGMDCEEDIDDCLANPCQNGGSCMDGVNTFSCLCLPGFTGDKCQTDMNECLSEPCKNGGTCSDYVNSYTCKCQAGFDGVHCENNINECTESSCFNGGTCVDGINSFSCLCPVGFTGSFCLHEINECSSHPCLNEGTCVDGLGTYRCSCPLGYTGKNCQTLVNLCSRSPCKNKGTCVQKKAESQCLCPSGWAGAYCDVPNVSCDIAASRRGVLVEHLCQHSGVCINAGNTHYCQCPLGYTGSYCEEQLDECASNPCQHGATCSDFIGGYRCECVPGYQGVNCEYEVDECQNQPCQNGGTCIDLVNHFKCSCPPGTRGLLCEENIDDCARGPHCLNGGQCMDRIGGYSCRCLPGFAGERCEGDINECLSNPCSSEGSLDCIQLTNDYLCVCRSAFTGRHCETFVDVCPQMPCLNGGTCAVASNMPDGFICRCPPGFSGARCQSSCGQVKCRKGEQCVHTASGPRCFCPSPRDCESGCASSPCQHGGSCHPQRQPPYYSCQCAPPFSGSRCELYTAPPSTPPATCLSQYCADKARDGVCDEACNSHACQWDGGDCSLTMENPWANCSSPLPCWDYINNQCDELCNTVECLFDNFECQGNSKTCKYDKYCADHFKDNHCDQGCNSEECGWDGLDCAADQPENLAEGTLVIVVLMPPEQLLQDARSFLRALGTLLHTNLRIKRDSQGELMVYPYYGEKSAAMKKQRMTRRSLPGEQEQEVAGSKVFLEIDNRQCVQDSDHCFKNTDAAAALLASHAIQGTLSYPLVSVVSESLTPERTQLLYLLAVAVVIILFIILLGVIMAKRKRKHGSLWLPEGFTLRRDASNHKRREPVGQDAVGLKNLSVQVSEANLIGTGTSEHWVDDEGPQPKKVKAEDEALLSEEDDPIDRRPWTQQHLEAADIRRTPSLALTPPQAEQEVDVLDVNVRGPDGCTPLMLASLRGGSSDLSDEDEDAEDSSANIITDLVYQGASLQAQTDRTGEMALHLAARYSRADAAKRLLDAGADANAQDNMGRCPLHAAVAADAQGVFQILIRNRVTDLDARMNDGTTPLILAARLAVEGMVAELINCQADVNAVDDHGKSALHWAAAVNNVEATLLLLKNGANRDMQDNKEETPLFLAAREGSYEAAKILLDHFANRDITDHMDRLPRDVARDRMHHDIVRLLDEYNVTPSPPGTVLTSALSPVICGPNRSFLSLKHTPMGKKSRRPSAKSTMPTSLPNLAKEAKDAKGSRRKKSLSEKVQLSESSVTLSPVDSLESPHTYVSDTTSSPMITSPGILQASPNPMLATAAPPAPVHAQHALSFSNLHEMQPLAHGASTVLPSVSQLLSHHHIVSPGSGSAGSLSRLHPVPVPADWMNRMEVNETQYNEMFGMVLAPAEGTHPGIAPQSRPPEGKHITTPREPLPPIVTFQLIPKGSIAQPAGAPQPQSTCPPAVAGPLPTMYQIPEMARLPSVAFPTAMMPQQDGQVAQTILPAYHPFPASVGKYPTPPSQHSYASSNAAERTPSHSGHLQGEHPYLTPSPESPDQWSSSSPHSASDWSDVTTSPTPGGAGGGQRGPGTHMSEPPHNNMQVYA
# [6] = molecular target: Pro-neuregulin-1, membrane-bound isoform (Homo sapiens) (UniProt Q02297); assay: small molecules binding neuregulin-1 protein – biochemical, small-molecule microarray, fluorescence 635/667, psychiatric disease protein project, primary screen (AID 1075); conditions: NRG1 binding, 635 nm fluorescence, higher = more signal;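 further: score combines 667 nm spot fluorescence with signal to noise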
# Chain of Pro-neuregulin-1, membrane-bound isoform (Homo sapiens) (Q02297 whole entry, looked up, the tested form may be a part, canonical isoform): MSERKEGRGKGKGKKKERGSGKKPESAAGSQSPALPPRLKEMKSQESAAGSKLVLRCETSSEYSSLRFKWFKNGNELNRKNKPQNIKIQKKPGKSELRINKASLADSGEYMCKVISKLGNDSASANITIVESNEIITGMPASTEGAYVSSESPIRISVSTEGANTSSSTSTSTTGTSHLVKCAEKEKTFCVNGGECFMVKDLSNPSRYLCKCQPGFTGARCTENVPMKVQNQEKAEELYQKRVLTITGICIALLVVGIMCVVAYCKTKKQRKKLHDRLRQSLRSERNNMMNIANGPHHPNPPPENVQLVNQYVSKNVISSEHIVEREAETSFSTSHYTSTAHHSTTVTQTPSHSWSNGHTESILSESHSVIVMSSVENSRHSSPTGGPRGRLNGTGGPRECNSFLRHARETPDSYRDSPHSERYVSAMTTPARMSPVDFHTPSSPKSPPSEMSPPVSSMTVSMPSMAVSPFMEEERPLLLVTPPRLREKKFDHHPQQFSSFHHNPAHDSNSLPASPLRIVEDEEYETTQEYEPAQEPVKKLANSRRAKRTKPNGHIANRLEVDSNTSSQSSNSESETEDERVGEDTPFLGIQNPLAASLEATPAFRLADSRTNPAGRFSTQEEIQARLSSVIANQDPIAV
# [7] = tested on: Neuregulin-1 EGF-like domain; assay: small molecules binding NRG1 EGF domain – biochemical, small-molecule microarray, 635 nm fluorescence, primary screen (AID 1081); conditions: higher = more signal;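 further: binding of the protein to compounds printed on small-molecule microarray slides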
# [8] = FRG1 expression reporter modulators in myotubes – cell-based, C2C12 myotubes, firefly/Renilla luciferase, luminescence, FRG1 inhibition for FSHD, primary screen (AID 1084); conditions: FRG1 promoter luciferase, higher = more signal, called active from +8 up or from −8 down
# [9] = small molecules captured by biotinylated probe aFST – biochemical, small-molecule microarray, fluorescence 635/667, stem cell growth factor project, primary screen (AID 1086); conditions: higher = more signal;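 further: score merges 667 nm fluorescence with signal-to-noise of each printed compound spot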
# [10] = binders of probe aHhip on microarray, primary screen, stem cell growth factor project, biochemical, small-molecule microarray, fluorescence 635/667 (AID 1087); conditions: higher = more signal;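 further: score merges spot fluorescence at 667nm with spot signal to noise ratio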
compound,measurement,setting,value
CCOC(=O)C1=C[C@@H](C(C)(C)C)N(S(=O)(=O)c2ccc(C)cc2)[C@H]1c1ccccc1,composite z-score,[1],0.401
same,composite z-score,[2],0.685
same,composite z-score,[3],0.0524
same,composite z-score,[4],0.69
same,composite z-score,[5],1.63
same,composite z-score,[6],0.4
same,composite z-score,[7],0.954
same,z-score,[8],-1.66 (inactive)
same,composite z-score,[9],1.04
same,composite z-score,[10],0.206
CN(C)C(=O)[C@@]1(CCC(=O)OC(C)(C)C)N=C(c2ccc(OCCCO)cc2)O[C@H]1c1ccccc1CN=[N+]=[N-],composite z-score,[1],-0.0162
same,composite z-score,[2],1.01
same,composite z-score,[3],0.0408
same,composite z-score,[4],0.39
same,composite z-score,[5],1.06
same,composite z-score,[6],1.92
same,composite z-score,[7],1.28
same,z-score,[8],-0.119 (inactive)
same,composite z-score,[9],0.717
same,composite z-score,[10],0.0373
CC(C)C[C@@H]1NC(=O)[C@@]23C(=O)N[C@@H](Cc4ccccc4)C2[C@H](C)[C@@]2(C)O[C@H]2C3/C=C/C/C=C\CNC(=O)[C@@H](C)NC1=O (stereo not given in full),composite z-score,[1],-0.296
same,composite z-score,[2],0.183
same,composite z-score,[3],-0.0963
same,composite z-score,[4],0.392
same,composite z-score,[5],-0.211
same,composite z-score,[6],1.1
same,composite z-score,[7],-0.483
same,z-score,[8],0.677 (inactive)
same,composite z-score,[9],-0.414
same,composite z-score,[10],-0.12
C=C(CCCC)C(=O)CC[C@H](OC(=O)c1ccccc1-c1ccccc1C(=O)O)c1ccccc1OCCO,composite z-score,[1],-0.0134
same,composite z-score,[2],0.814
same,composite z-score,[3],-0.149
same,composite z-score,[4],0.76
same,composite z-score,[5],-0.331
same,composite z-score,[6],1.06
same,composite z-score,[7],1.07
same,z-score,[8],-1.42 (inactive)
same,composite z-score,[9],-0.214
same,composite z-score,[10],-0.249
CCOC(=O)C[C@H]1[C@H](OC(=O)c2ccccc2-c2ccccc2)[C@@H](NC(=O)c2ccc3ccccc3n2)c2cc(OCCCO)ccc2N1C(=O)c1ccccc1,composite z-score,[1],-0.384
same,composite z-score,[2],0.491
same,composite z-score,[3],-0.0752
same,composite z-score,[4],0.331
same,composite z-score,[5],0.417
same,composite z-score,[6],0.288
same,composite z-score,[7],0.666
same,z-score,[8],-0.764 (inactive)
same,composite z-score,[9],0.377
same,composite z-score,[10],0.0401
CC(C)OC(=O)CC(=O)CC(O)c1ccc([N+](=O)[O-])cc1 (stereo not given),composite z-score,[1],0.231
same,composite z-score,[2],0.219
same,composite z-score,[3],0.0033
same,composite z-score,[4],0.307
same,composite z-score,[5],0.795
same,composite z-score,[6],0.0916
same,composite z-score,[7],0.438
same,z-score,[8],0.719 (inactive)
same,composite z-score,[9],0.0731
same,composite z-score,[10],-0.123
C=CCC(OC(C)=O)[C@@H]1[C@@H](N(Cc2ccc(-c3cccc(C(F)(F)F)c3)o2)C(=O)Cc2ccc(OC)cc2)c2cc(OCCCO)ccc2N1C(=O)Cc1ccc2ccccc2c1 (stereo not given in full),composite z-score,[1],-0.131
same,composite z-score,[2],-0.919
same,composite z-score,[3],-0.0715
same,composite z-score,[4],-0.139
same,composite z-score,[5],-0.696
same,composite z-score,[6],0.465
same,composite z-score,[7],0.113
same,z-score,[8],-0.734 (inactive)
same,composite z-score,[9],0.069
same,composite z-score,[10],0.0505
O=C1C2C=CC(C(O)c3ccc(I)cc3)N(Nc3ccccc3)C2C(=O)N1c1ccccc1 (stereo not given),composite z-score,[1],0.996
same,composite z-score,[2],0.404
same,composite z-score,[3],0.106
same,composite z-score,[4],0.368
same,composite z-score,[5],1.54
same,composite z-score,[6],2.13
same,composite z-score,[7],1.22
same,z-score,[8],-1.92 (inactive)
same,composite z-score,[9],1.27
same,composite z-score,[10],-0.0988
COCCOC(=O)N1C(=O)[C@@]2(c3cc(C#Cc4ccc(OC)cc4)ccc31)[C@H](c1ccc(OCCO)cc1)N1[C@H](c3ccccc3)[C@H](c3ccccc3)OC(=O)[C@H]1[C@@H]2C(=O)Nc1nc2ccccc2s1,composite z-score,[1],-0.118
same,composite z-score,[2],0.247
same,composite z-score,[3],-0.0262
same,composite z-score,[4],0.39
same,composite z-score,[5],1.21
same,composite z-score,[6],0.864
same,composite z-score,[7],0.718
same,z-score,[8],2.99 (inactive)
same,composite z-score,[9],-0.0352
same,composite z-score,[10],0.0695
CC(=O)NCCCC[C@@H]1NC(=O)[C@H]2C[C@@H](C(=O)NCCCCCNC(=O)CS)[C@@H](c3cccc(OCCO)c3)N2C1=O,composite z-score,[1],-0.0107
same,composite z-score,[2],0.487
same,composite z-score,[3],-0.133
same,composite z-score,[4],-0.379
same,composite z-score,[5],-0.544
same,composite z-score,[6],-0.352
same,composite z-score,[7],1.03
same,z-score,[8],0.824 (inactive)
same,composite z-score,[9],-0.203
same,composite z-score,[10],-0.0074
CC(C)[Si]1(C(C)C)OCc2cc(-c3ccc(-c4ccc(Cl)c(Cl)c4)o3)nc(CCc3ccccc3)c21,composite z-score,[1],0.0051
same,composite z-score,[2],-0.217
same,composite z-score,[3],-0.0332
same,composite z-score,[4],-0.175
same,composite z-score,[5],-0.412
same,composite z-score,[6],0.572
same,composite z-score,[7],0.261
same,z-score,[8],0.999 (inactive)
same,composite z-score,[9],-0.0731
same,composite z-score,[10],-0.201
C=CCC(OC(C)=O)[C@@H]1[C@@H](N(Cc2ccc(-c3cccc(C(F)(F)F)c3)o2)C(=O)c2cccc3ccccc23)c2cc(OCCCO)ccc2N1C(=O)Cc1ccc(OC)cc1 (stereo not given in full),composite z-score,[1],-0.238
same,composite z-score,[2],-0.125
same,composite z-score,[3],-0.143
same,composite z-score,[4],-0.0597
same,composite z-score,[5],-0.386
same,composite z-score,[6],0.0701
same,composite z-score,[7],-0.398
same,z-score,[8],0.317 (inactive)
same,composite z-score,[9],0.378
same,composite z-score,[10],-0.179
CCOC(=O)C1=CCC(c2ccccc2)N(S(=O)(=O)c2ccc([N+](=O)[O-])cc2)C1 (stereo not given),composite z-score,[1],-0.239
same,composite z-score,[2],-0.181
same,composite z-score,[3],-0.112
same,composite z-score,[4],0.154
same,composite z-score,[5],1.17
same,composite z-score,[6],-0.0979
same,composite z-score,[7],0.549
same,z-score,[8],-0.877 (inactive)
same,composite z-score,[9],0.06
same,composite z-score,[10],0.0505
COc1ccc(C#Cc2ccc3c(c2)[C@]2(C(=O)N3)[C@H](c3ccc(OCCO)cc3)N3[C@H](c4ccccc4)[C@H](c4ccccc4)OC(=O)[C@H]3[C@@H]2C(=O)N2CCc3cc(OC)c(OC)cc3C2)cc1,composite z-score,[1],-0.253
same,composite z-score,[2],0.447
same,composite z-score,[3],-0.0746
same,composite z-score,[4],0.862
same,composite z-score,[5],1.2
same,composite z-score,[6],1.78
same,composite z-score,[7],1.16
same,z-score,[8],1.14 (inactive)
same,composite z-score,[9],0.0959
same,composite z-score,[10],-0.623
C=C(CCCC)C(=O)CC[C@@H](OC(=O)c1cccnc1)c1ccc(OCCO)cc1,composite z-score,[1],-0.449
same,composite z-score,[2],0.887
same,composite z-score,[3],-0.0894
same,composite z-score,[4],0.681
same,composite z-score,[5],0.214
same,composite z-score,[6],0.89
same,composite z-score,[7],1.19
same,z-score,[8],0.84 (inactive)
same,composite z-score,[9],0.204
same,composite z-score,[10],-0.0645
CN(C)CCCCNC(=O)[C@H]1C[C@H]2C(=O)N[C@@H](CCCC[N+](C)(C)C)C(=O)N2[C@H]1c1ccc(O)cc1,composite z-score,[1],-0.334
same,composite z-score,[2],0.755
same,composite z-score,[3],-0.136
same,composite z-score,[4],-0.556
same,composite z-score,[5],-0.661
same,composite z-score,[6],-0.506
same,composite z-score,[7],0.942
same,z-score,[8],3.25 (inactive)
same,composite z-score,[9],-0.31
same,composite z-score,[10],-0.132
